hiPSC survival: enhancers of single-cell hiPSC survival, primary screen, ATPlite luminescence; survival enhancement, % at 20 µM; 100% = ROCK inhibitor wells, 0% = DMSO; actives 0.044% (n = 360,000); in the data active = survival enhancement above about 18%;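 note: cells exposed to compounds for 16 hours before the ATP read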
MIN6 prolif-1: inducers of MIN6 beta-cell proliferation, primary screen, ATP luminescence, uHTS | MIN6 cells proliferation, ATPlite luminescence, 48 h; cells starved in 0.2% serum; 100% = growth in 10% serum | actives 0.29% (n = 330,000) | proliferation, % at 10 µM;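 active = compounds whose signal lies at least 3.5 SD above the mean of all wells on their plate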
TAG inh: inhibitors of triacylglycerol accumulation, primary screen, cell-based, uHTS, fluorescence, H9c2; H9c2 cells, Nile Red lipid (TAG) fluorescence; cells loaded with 200 µM oleic acid; inhibition, % at 12.5 µM; actives 0.66% (n = 230,000); AID 651582, 2012;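 active = pattern-corrected inhibition of lipid staining of at least 50% with the nuclear-stain viability signal not falling by more than 50%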
MIN6 prolif-2: inducers of beta-cell proliferation in MIN6, confirmation, MIN6 cells, mouse; shares compounds with MIN6 prolif-1; ATPlite luminescence, 48 h; cells kept in 0.2% serum; scaled between 0.2% and 10% serum; proliferation increase, % at 50 µM; 920 tested, under 10 active; AID 463095, 2010;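 active = proliferation increase above 40% at any of the four tested concentrations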
Hits are given with their value; . = inactive; / = not tested or not shown. Sampled rows, rich in hits. Any-hit rate of the full collection: about 0.71%.

SMILES	hiPSC survival	MIN6 prolif-1	TAG inh	MIN6 prolif-2
COc1ccc(COn2c(=O)c(C)[n+]([O-])c3ccccc32)cc1OC	.	5.1	.	.
CC(C)C[C@@H](CNCC(=O)[C@H](Cc1c[nH]c2ccccc12)NC(=O)c1[nH]cnc1C(=O)N[C@@H](C)CN)NC(=O)c1nc[nH]c1C(=O)N[C@@H](Cc1ccccc1)C(=O)O	.	/	.	/
CCN(C1CCS(=O)(=O)C1)S(=O)(=O)c1cc(C)ccc1C (stereo unspecified)	.	.	.	/
CC(=O)Nc1cccc(-c2ccnc3c2CC(C)(C(=O)NCCC(F)(F)F)O3)c1 (stereo unspecified)	.	/	.	/
CC1C/C(=C/c2cccn2C)C(=O)/C(=C/c2cccn2C)C1 (stereo unspecified)	.	.	.	/
Cc1ccc2nc(C(C)(C)C)c(Cc3cccc(F)c3)n2c1	.	/	/	/
CCOC(=O)c1c(S(=O)(=O)NCCc2ccccc2)c(C)n(C)c1C	.	11.7	/	.
COC(=O)CCCn1cc(CN2CC(N(C)C)CS2(=O)=O)nn1 (stereo unspecified)	.	/	/	/
Cc1ccc(Cn2c(=N)c(S(=O)(=O)c3ccc(Br)cc3)cc3c(=O)n4ccccc4nc32)cc1	.	.	/	/
O=C(COc1ccc(Cl)cc1Cl)N/N=C1\CCCc2ccccc21	.	.	.	/
CCC1N=C(SC)NC(C)=C1C(=O)c1ccccc1 (stereo unspecified)	.	.	.	/
CC(C)Nc1nc(NC(C)(C)C)nc(Oc2ccc(=O)n(C)n2)n1	.	7.4	.	.
COc1nc(N(C)C)nc(N(C#N)S(=O)(=O)c2ccc(C)cc2)n1	.	5.8	/	.
COc1cccc(Cn2cnc(-c3ccccc3OC)c2C2CC2)c1	.	/	/	/
CCOC(=O)c1c(S(=O)(=O)NCCc2ccc(OC)c(OC)c2)c(C)n(C)c1C	.	.	/	/
Cc1ccc(C)c(C(O)c2ncc(-c3ccc(Cl)cc3)[nH]2)c1 (stereo unspecified)	.	/	.	/
COc1ccccc1NC(=O)c1ccccc1S(=O)(=O)c1ccccc1[N+](=O)[O-]	.	.	.	/
COc1ccc(/C=N\NC(=O)CNC(=O)C2COc3ccccc3O2)cc1[N+](=O)[O-] (stereo unspecified)	.	14	/	.
COc1cc(NS(=O)(=O)c2ccc(-n3cccn3)cc2)cc(OC)c1	.	/	.	/
Cc1ccc(CNc2oc(-c3ccco3)nc2C#N)cc1	.	0.0	/	.
COc1ccc(C(=O)COC(=O)c2cc(S(=O)(=O)N3CCCCC3)ccc2N2CCOCC2)c(OC)c1	.	11	.	.
COC(=O)Cc1c(O)ccn(CCc2ccc(OC)c(OC)c2)c1=O	.	7.2	.	.
COC(=O)C1C2CC(C(Br)C2Br)C1C(=O)O (stereo unspecified)	.	/	.	/
COc1ccccc1N1CCN(C(=O)CN(C)S(=O)(=O)c2ccc(C)cc2)CC1	.	/	.	/
CCN(CC)c1ccc(C(NC(=O)C(C)C)c2ccc3cccnc3c2O)cc1 (stereo unspecified)	.	/	.	/
SMILES	hiPSC survival	MIN6 prolif-1	TAG inh	MIN6 prolif-2
CN(C)CCCN(C(=O)c1ccc(S(=O)(=O)N2CCc3ccccc32)cc1)c1nc2ccc(F)cc2s1	.	.	.	/
Cc1ccc(C)c(S(=O)(=O)NC2CCS(=O)(=O)C2)c1 (stereo unspecified)	.	11.7	.	.
CCc1ccc(NC(=O)c2noc3c2CCc2ccccc2-3)cc1	.	7.2	.	.
COc1ccc(N(C(=O)Cc2cccs2)C(C(=O)NC2CCCC2)c2ccncc2)cc1 (stereo unspecified)	.	.	/	/
O=C(N/N=C/c1ccc(Cl)cc1)c1cc(-c2cccnc2)nc2ccccc12	.	.	.	/
COC(=O)N1CCC2CC1c1c(Cl)cccc12 (stereo unspecified)	.	/	/	/
Cc1ccc(NC(=O)c2noc3c2CCc2ccccc2-3)cc1	.	.	.	/
CCOC(=O)c1c(S(=O)(=O)NCC(=O)Nc2ccc(OC)cc2)c(C)n(C)c1C	.	12.8	/	.
CN1/C(=C\C(=O)CSc2nnc(NCc3ccccc3)s2)C(C)(C)c2ccccc21	.	.	/	/
CNC(=S)Nc1ccc([N+](=O)[O-])cc1C	.	9.9	.	.
CCOC(=O)C1CCN(C(=O)c2ccco2)CC1	.	.	.	/
CCOC1=C2CN(S(=O)(=O)c3ccc(C)cc3)[C@H](c3cccc4ccccc34)C[C@H]2[C@H]2C(=O)N(c3ccccc3)C(=O)[C@H]2C1	.	/	/	/
O=C(NCCCN1CCOCC1)NC1CCCCC1	.	.	.	/
CCOC(=O)c1c(S(=O)(=O)NCC(=O)Nc2ccccc2OC)c(C)n(C)c1C	.	12.7	/	.
Cc1ccc(Nc2nc(N3CCOCC3)nc(N3CCOCC3)n2)cc1C	.	.	/	/
